# Results published in PubChem BioAssay (NCATS).
# Results filed as inconclusive are left out. Where a call stands in place of a potency, no number is given. Activity calls are given as the source filed them. Unless noted, the call rests on the fitted dose curve.
# Experiments:
# [1] = qHTS for Inhibitors of the Functional Ribonucleoprotein Complex (vRNP) of Lassa (LASV) Arenavirus: LASV Primary Screen - GLuc reporter signal (AID 1347082; calls by dose curve; tested in HEK293 reporter line; further: nearly all actives have a fitted effect of over 60% in size; further: potency means the concentration at half of the fitted maximal effect)
# [2] = qHTS for Inhibitors of the Functional Ribonucleoprotein Complex (vRNP) of Lymphocytic Choriomeningitis Arenaviruses (LCMV): Viability assay - alamar blue signal for LCMV Primary Screen (AID 1347085; calls by dose curve; tested in HEK293 reporter line; further: nearly all actives have a fitted effect of over 80% in size; further: potency means the concentration at half of the fitted maximal effect)
# [3] = biological target: Nucleoprotein (Lymphocytic choriomeningitis virus (strain Armstrong)) (UniProt P09992); assay: qHTS for Inhibitors of the Functional Ribonucleoprotein Complex (vRNP) of Lymphocytic Choriomeningitis Arenaviruses (LCMV): LCMV Primary Screen - GLuc reporter signal (AID 1347086); further: nearly all actives have a fitted effect of over 70% in size; further: potency means the concentration at half of the fitted maximal effect
# Chain of Nucleoprotein (Lymphocytic choriomeningitis virus (strain Armstrong)) (P09992 whole entry, looked up): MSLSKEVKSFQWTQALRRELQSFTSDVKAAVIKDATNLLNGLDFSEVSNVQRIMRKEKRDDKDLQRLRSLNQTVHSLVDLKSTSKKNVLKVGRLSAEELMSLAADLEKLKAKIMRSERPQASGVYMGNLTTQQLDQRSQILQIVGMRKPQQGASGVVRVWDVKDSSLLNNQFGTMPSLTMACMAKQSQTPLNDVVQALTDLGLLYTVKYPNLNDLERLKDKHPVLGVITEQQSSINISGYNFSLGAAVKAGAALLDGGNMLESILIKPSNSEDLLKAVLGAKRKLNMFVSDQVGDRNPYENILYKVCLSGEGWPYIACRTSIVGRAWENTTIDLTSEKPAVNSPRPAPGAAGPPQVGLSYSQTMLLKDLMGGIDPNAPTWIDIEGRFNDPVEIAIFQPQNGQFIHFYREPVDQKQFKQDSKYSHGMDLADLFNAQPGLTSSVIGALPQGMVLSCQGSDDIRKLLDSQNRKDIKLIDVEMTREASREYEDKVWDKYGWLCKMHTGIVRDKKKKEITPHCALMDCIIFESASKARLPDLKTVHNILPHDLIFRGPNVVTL
# [4] = Validation screen for inhibitors of Lassa infection (AID 463096)
# [5] = Inducers of the Endoplasmic Reticulum Stress Response (ERSR) in human glioma: Validation (AID 504836; active means well fitted curve in the direction sought with a large enough effect)
# Procedure, shortened: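 Stably transfected U87-MG glioma cells carrying a GRP78-based luciferase sensor; 16 h compound incubation. Luminescence end-point read 10 min after Bright-Glo addition at room temperature.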
# [6] = qHTS for Inhibitors of the Functional Ribonucleoprotein Complex (vRNP) of Lassa (LASV) Arenavirus: Viability assay - alamar blue signal for LASV Primary Screen (AID 1347083; calls by dose curve; tested in HEK293 reporter line; further: nearly all actives have a fitted effect of over 80% in size; further: potency means the concentration at half of the fitted maximal effect)
# [7] = Primary qHTS to identify inhibitors of SARS-CoV-2 cell entry (AID 1645846); conditions: activity change, negative = inhibition: at 57.1 µM (top of the series) unless noted; further: nearly all actives have a fitted effect of over 45% in size
# Procedure, shortened: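 Inhibition of spike-mediated entry was scored in human ACE2-transfected Expi293F cells. Particles were MLV-pseudotyped with Wuhan-Hu-1 S carrying a 19-aa C-terminal deletion; signal was luciferase after two days, scaled between spike PP and fusion-protein-free PP.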
smiles,measurement,setting,value
COc1cc2c3cc1Oc1c(OC)c(OC)cc4c1[C@H](Cc1ccc(cc1)Oc1cc(ccc1O)C[C@H]3N(C)CC2)N(C)CC4,Potency,[1],inactive
same,Potency,[2],inactive
same,Potency,[3],inactive
COc1cc2c(c(OC)c1OC)-c1ccc(OC)c(=O)cc1[C@@H](NC=O)CC2,Potency,[1],35.5 µM (active)
same,Potency,[2],inactive
same,Potency,[3],inactive
NS(=O)(=O)OC[C@@H]1C[C@@H](n2ccc3c(N[C@H]4CCc5ccccc54)ncnc32)C[C@H]1O,Potency,[1],inactive
same,Potency,[2],13.7 µM (active)
Nc1nc(F)nc2c1ncn2[C@@H]1O[C@H](COP(=O)(O)O)[C@@H](O)[C@H]1O,Potency,[1],inactive
same,Potency,[2],inactive
same,Potency,[3],inactive
C=C1C(=O)O[C@H]2[C@H]1[C@H](OC(=O)/C(C)=C\C)C[C@]1(CO1)[C@@H]1[C@H](OC(C)=O)C=C(C)[C@]21O,Potency,[1],inactive
same,Potency,[2],inactive
same,Potency,[3],inactive
C[C@@]1(C2CCCC2)Cc2cc(OCC(=O)O)c(Cl)c(Cl)c2C1=O,Potency,[4],inactive
same,outcome,[5],inactive
same,Potency,[1],inactive
same,Potency,[6],inactive
O=C1NC(O)CCN1[C@@H]1O[C@H](CO)[C@H](O)[C@H]1O (stereo not given in full),Potency,[1],inactive
same,Potency,[6],inactive
same,"activity change, negative = inhibition",[7],-26.7%
N#CNC(=NCCCCCCOc1ccc(Cl)cc1)Nc1ccncc1,Potency,[1],0.0343 µM (active)
same,Potency,[6],0.0097 µM (active)
same,"activity change, negative = inhibition",[7],-97%
O=C(c1ccc(C=Cc2n[nH]c3ccccc23)cc1)N1CCNCC1,Potency,[1],inactive
same,Potency,[2],inactive
same,Potency,[3],inactive
COC1=C2C[C@@H](C)C[C@H](OC)[C@@H](O)[C@@H](C)C=C(C)[C@H](OC(N)=O)[C@@H](OC)C=CC=C(C)C(=O)NC(=CC1=O)C2=O,Potency,[1],9.68 µM (active)
same,Potency,[2],13.7 µM (active)
same,Potency,[3],15.3 µM (active)
